Hits are enriched below; roughly 3.5% of the tested compounds scored in any of these assays.
GPR151 ag: activators of human GPR151 | Q8TDV0 | PathHunter beta-arrestin GPR151 cells, luminescence | activation, % at 11.2 µM | actives 1% (n = 650,000); in the data active = activation above about 4.9%;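 note: 0% = median of compound wells and 100% = cells with positive control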
MITF primary: blocks human microphthalmia-associated transcription factor; O75030; AlphaScreen MITF homodimerization, bead proximity signal; inhibition, % at 2.6 µM; actives 0.91% (n = 650,000); AID 1259374; in the data active = inhibition above about 50%;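 note: 0% = vehicle wells with protein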
TEAD-YAP block: TEAD-YAP interaction inhibition; HEK-TIYL cells, TEAD-Gal4/YAP UAS-luciferase luminescence; inhibition, % at 9.12 µM; actives 1.4% (n = 640,000); AID 1259422; in the data active = inhibition above about 32%;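 note: 0% = median of test compound wells and 100% = reference inhibitor wells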
FBW7 act: activators of human E3 ligase FBW7 | Q969H0 | AlphaScreen FBW7–phospho-cyclin E peptide binding, activator screen | normalized activity (activation), % at 26.1 µM | actives 0.13% (n = 650,000); in the data active = normalized activity above about 1.9%;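 note: purified mutant Fbw7 with reduced substrate affinity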
* marks the source's active call; other numbers are inactive results.

SMILES	GPR151 ag	MITF primary	TEAD-YAP block	FBW7 act
O=C(CN1C(=O)c2ccccc2S1(=O)=O)c1ccccc1	-1	11	54*	1
NC(c1nc2ncc(-c3ccncc3)cc2[nH]1)c1ccc(F)cc1F (centres undefined)	-1	46	-11	3.5*
Cc1nc(C#N)c(N/N=C/c2ccc(N(C)C)cc2)o1	-2	3	33*	0
Cc1cnc(Nc2ccc3ncccc3c2)nc1NCc1cccc(C(F)(F)F)c1	5	7	53*	0
COc1ccccc1C(C)NCC(O)c1ccccc1 (centres undefined)	0	-11	1	0
CCNc1nc(NCc2cccnc2)c2ncn(C(C)C)c2n1	-1	5	0	0
Cc1ccc(C(=O)c2oc3ccc4c(C)cc(=O)oc4c3c2-c2ccccc2)cc1	-1	-5	62*	0
CC(C)(C)n1nc2c(c1NC(=O)c1cccc(F)c1)CSC2	0	-3	8	0
COc1cccc(C(=O)N2CCN(c3cccc(C)c3C)CC2)c1	0	8	33*	0
O=C(NCc1ccccc1)C1C2C=CC3(CN(Cc4ccccc4)C(=O)C13)O2 (centres undefined)	-1	-1	6	0
Cc1nc(C)c(CC(=O)Nc2nc3c(s2)CCCC3)s1	0	4	40*	0
COC(=O)Cc1nc(NCc2ccccc2)c2c(C)c(C)sc2n1	1	8	67*	1
CC(/C=C/c1ccc(N(C)C)cc1)=C\C(=O)O	0	9	24	0
COc1ccc(C(=O)Nc2cccc(OC(=O)c3ccc(C)c(S(=O)(=O)N4CCOCC4)c3)c2)cc1	-3	-8	66*	0
CC1CCC(C(C)C)C(OC(=O)Cn2c(-c3ccc(Cl)cc3)[n+](C)c3ccccc32)C1 (centres undefined)	4	-3	45*	0
Cc1ccnc(NC(c2cccc(O)c2)c2ccc3ccc(C)nc3c2O)c1 (centres undefined)	0	5	13	0
Cc1ccc(C2C3=C(Nc4[nH]c(=O)[nH]c(=O)c42)c2ccccc2C3=O)cc1 (centres undefined)	0	16	39*	0
Clc1ccccc1-c1nc(N2CCOCC2)nc2ccc(Br)cc12	0	1	-10	0
Cc1ccc(N2C(=O)SC(Nc3ccc(I)cc3)C2=O)cc1 (centres undefined)	-1	-1	-2	0
Cc1cc(C(=O)CSc2nnc3ccccn23)c(C)n1C1CCCCC1	-2	8	60*	0
CCOC(=O)C(C)Oc1ccc(Br)c(C=O)c1 (centres undefined)	0	-2	-3	0
COC(=O)C1CCN(Cc2ccc3c(c2)CN(C(=O)Cc2cccc(F)c2)CCO3)CC1	-1	18	6	2.1*
CCOC(=O)N1CCc2c(sc(NC(=O)/C=C/c3ccc([N+](=O)[O-])cc3)c2C#N)C1	1	1	29	0
CC(=O)NCC1(c2ccccc2)SC(NC(C)=O)=NN1C(C)=O (centres undefined)	0	16	60*	0
O=C1CCCCC(=O)N(c2ccccc2)c2ccccc21	-1	-9	15	0
SMILES	GPR151 ag	MITF primary	TEAD-YAP block	FBW7 act
Oc1oc(-c2ccccc2)nc1/C=N/c1nccc(-c2cccs2)n1	2	10	0	0
C/C(=N\NC(=O)c1cc(C(C)C)[nH]n1)c1ccncc1	3	2	-21	0
CCn1c(=O)n(CC(=O)NCC2COc3ccccc3O2)c(=O)c2ccccc21 (centres undefined)	-1	6	-2	0
COC(=O)c1ccc(/C=N/NC(=O)C(=O)Nc2ccc(Br)cc2)cc1	1	6	19	0
CCN(CC)C(=O)CN1CCC(O)(c2ccccn2)CC1	-2	9	15	0
Cc1csc(-c2cnc3ccc(NCCCO)nn23)c1	1	16	34*	0
CCCOc1ccccc1C1CC(=O)NC2=C1C(=O)CCC2 (centres undefined)	-1	-9	50*	0
CCc1cc2c(NCCc3ccccc3)ncnc2s1	2	0	36*	0
O=C(CNC(=O)c1cccs1)OCc1c(F)cccc1Cl	1	3	-1	0
N#CC(C(=O)c1nc(N2CCCCCC2)ncc1Cl)c1nc2ccccc2c(=O)[nH]1 (centres undefined)	1	-7	0	0
CCCNc1ccc2ncc(-c3ccc(N4CCOCC4)cc3)n2n1	0	8	10	0
Cc1ccc(C(=O)Nc2ncc([N+](=O)[O-])s2)cc1	-11	7	82*	0
COc1ccc(Nc2nc3nonc3nc2N/N=C(\C)c2nonc2C)cc1	1	4	52*	0
CCOC(=O)C1=C(C)N=c2s/c(=C\c3ccc(-c4ccc(OC)cc4[N+](=O)[O-])o3)c(=O)n2C1c1ccc(OC)c(OCC)c1 (centres undefined)	-1	7	-11	0
CCC(C)(C)c1ccc(OCCOCC[n+]2ccccc2)c(C(C)(C)CC)c1	3	2	77*	0
Cc1cc(C)cc(OCc2nc(-c3ccc(OCC(N)=O)cc3)no2)c1	1	23	0	0
COc1cc(Nc2nc(N3CCc4ccccc4C3)nc3c2ncn3CCN2CCCC2=O)cc(OC)c1OC	-2	-10	17	0
Cc1ccc(NC(=O)CC2OCC3CCCCN3C2=O)cc1 (centres undefined)	0	9	8	0
CCCCNC(=O)C(=O)Nc1ccccc1OCC	0	3	0	2.3*
CC[n+]1c(/C=C2\Sc3oc4ccccc4c3N2C)ccc2cc(C)ccc21	0	14	44*	0
CCC(=O)NC(c1ccc(OC)cc1)c1cc([N+](=O)[O-])c2cccnc2c1O (centres undefined)	-2	55*	-3	-1
CCOC(=O)C1=C(CN2CCC(C(N)=O)CC2)NC(=O)NC1c1ccc(OC(C)C)cc1 (centres undefined)	0	2	2	0
CCOc1ccccc1C1CC(=O)NC2=C1C(=O)CCC2 (centres undefined)	0	21	40*	0
N#CC1=C(SCc2ccccc2)NC(=O)CC1c1cccc(Cl)c1 (centres undefined)	0	-4	-17	0
COc1ccc(CCNc2nc(Nc3cnccn3)nc3c2ncn3C(C)C)cc1	1	2	36*	0
SMILES	GPR151 ag	MITF primary	TEAD-YAP block	FBW7 act
O=C(N/N=C/c1cccnc1)c1ccc(Br)o1	-1	3	-50	0
CC(C)Nc1c2ccccc2nc2ccccc12	1	-5	73*	0
Cc1ccn2cc(C(=O)Nc3cccc(F)c3)nc2c1	-5	22	58*	0
Cc1cc(C)nc(SCC(=O)Nc2ccc(N3CCOCC3)c(Cl)c2)n1	3	-4	32*	0
Cc1ccc(-n2c(SCc3cccc(C)c3)nc3[nH]ncc3c2=O)cc1	0	19	4	1
CCCC(=O)NC(c1cccs1)c1ccc2cccnc2c1O (centres undefined)	1	46	86*	-1
CS(=O)(=O)Nc1ccccc1C(=O)Nc1ccccc1C(=O)NCc1ccccc1	2	6	11	1
CCOC(=O)N1CCN(C(=S)NC(=O)c2c(Br)cnn2C)CC1	2	27	0	0
COCCNC(=O)/C(C#N)=C/c1c(Oc2ccccc2OC)nc2c(C)cccn2c1=O	1	5	34*	0
COc1ccccc1N/C=C/C(=O)c1ccccc1	-1	5	46*	0
C=CCNC1CCCN(c2nc(C)c3ccc(C)cc3n2)CC1 (centres undefined)	0	-3	13	0
CC(C)CC(=O)NC(c1ccc2c(c1)OCO2)c1ccc2cccnc2c1O (centres undefined)	-1	22	84*	-1
Cc1cc(NC(=O)c2ccccc2)n(-c2nc3ccccc3[nH]2)n1	-2	11	4	0
